Source: PubChem BioAssay
The source made the active and inactive calls.

Tests used:
[1] = A549 cell viability effects, profiling panel, calcein-AM fluorescence, 48 h, basal (AID 1162); settings: higher = more signal
[2] = adipocyte viability effects, profiling panel, cell-based, 3T3-L1 adipocytes, calcein-AM fluorescence, 48 h, basal (AID 1163); settings: 3T3-L1 adipocytes viability, higher = more signal
[3] = HepG2 cell viability effects, profiling panel, calcein-AM fluorescence, 48 h, basal (AID 1164); settings: higher = more signal
[4] = MM1S cell viability effects, profiling panel, calcein-AM fluorescence, 48 h, basal (AID 1165); settings: higher = more signal;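 further: viability of MM1S multiple myeloma cells under basal unstimulated conditions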
[5] = basal RPMI8226 viability, no added stimulus, profiling panel, cell-based, calcein-AM fluorescence, 48 h, PK04 Diversity Set (AID 1166); settings: RPMI8226 myeloma viability, higher = more signal;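 further: cells grown under basal conditions without added stimulus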
[6] = basal HepG2 mitochondrial membrane potential changes, profiling panel, cell-based, JC-1 fluorescence, 24 h, 100 nL compound (AID 1167); settings: higher = more signal
[7] = basal 3T3-L1 adipocyte mitochondrial potential changes, profiling panel, cell-based, JC-1 fluorescence, 3T3-L1 adipocytes, 24 h, 100 nL compound (AID 1168); settings: JC-1 mitochondrial fluorescence, higher = more signal, called active from +8 up or from −8 down
[8] = basal RPMI8226 mitochondrial membrane potential changes, profiling panel, cell-based, JC-1 fluorescence, 24 h, 100 nL compound (AID 1169); settings: RPMI8226 myeloma, JC-1 mitochondrial potential fluorescence, higher = more signal
[9] = basal MM1S mitochondrial membrane potential changes, profiling panel, cell-based, JC-1 fluorescence, 24 h, 100 nL compound (AID 1170); settings: higher = more signal
[10] = A549 lung cancer cell viability effects, profiling panel, resazurin fluorescence, 24 h, PK04 Diversity Set (AID 1171); settings: higher = more signal, called active from +8 up or from −8 down
Further: test concentration not given here.

Row | SMILES | z-score [1] | z-score [2] | z-score [3] | z-score [4] | z-score [5] | z-score [6] | z-score [7] | z-score [8] | z-score [9] | z-score [10]
1 | COc1ccc(C(O)C2C=CC3C(=O)NC(=O)C3N2Nc2ccc(Cl)cc2Cl)c2ccccc12 (stereo not given) | -1.88 | 0.0133 | -2.36 | -3.8 | -3.99 | -3.88 | 0.564 (inactive) | -1.1 | 0.533 | -1.29 (inactive)
2 | Cc1ccc(N2C(=O)c3ccccc3[C@](C)(C(=O)NCCCN(C)C)[C@@H]2c2ccc(CO)cc2)nc1 | 0.235 | 0.85 | -0.153 | -0.629 | -0.444 | -0.53 | -0.419 (inactive) | -0.884 | -0.29 | 0.31 (inactive)
3 | C=CC[C@@]1(C(=O)OC)N=C(c2ccc(OCCCO)cc2)O[C@@H]1c1ccccc1N=[N+]=[N-] | -1.28 | 1.02 | -0.361 | -0.473 | -3.03 | 1 | 0.645 (inactive) | -0.983 | 0.0955 | -1 (inactive)
4 | CC(C)C[C@@H]1NC(=O)[C@@H]2C[C@H](C(=O)NCCCCCCNC(=O)CS)[C@H](c3cccc(OCCO)c3)N2C1=O | 0.028 | -0.0252 | 0.134 | -0.505 | -0.587 | -0.946 | -0.185 (inactive) | -0.217 | -0.165 | 0.457 (inactive)
5 | COc1ccc([Si](C)(C)[C@H]2[C@H](CCO)O[C@@]3(C(=O)N(Cc4cccc(N(C=O)c5ccccc5)c4)c4ccccc43)[C@@H]2C)cc1 | -0.533 | 0.441 | -3.83 | -1.18 | -4.23 | 1.01 | 0.549 (inactive) | -1.03 | -1.85 | -2.2 (inactive)
6 | O=C1C2C=CC(C(O)c3c(F)cccc3Cl)N(Nc3ccc([N+](=O)[O-])cc3)C2C(=O)N1c1ccccc1 (stereo not given) | -1 | -0.0012 | -0.645 | 0.19 | -1.09 | -1.14 | -1.26 (inactive) | -0.209 | -0.542 | 0.372 (inactive)
7 | CC(C)=CCCC(C)=CC(O)C1C=CC2C(=O)NC(=O)C2N1Nc1ccccn1 (stereo not given) | 0.531 | -0.446 | 1.29 | 0.617 | 0.586 | -0.23 | -0.503 (inactive) | 0.333 | 0.0809 | -1.39 (inactive)
8 | CC(C)C(=C=CC[C@H](O)c1ccccc1OCCO)C[C@H](O)COCc1ccccc1 | 0.827 | -0.0066 | 0.245 | -2.9 | -1.15 | -0.0954 | -0.307 (inactive) | -0.823 | -0.662 | -0.0334 (inactive)
9 | COc1ccc(C(=O)Nc2cccc(CN3C(=O)[C@@]4(O[C@@H](CC(=O)N5CCC[C@H]5CO)[C@H]([Si](C)(C)c5ccc(OC)cc5)[C@H]4C)c4ccccc43)c2)cc1 | -0.273 | 0.695 | -0.765 | -2.74 | -4.26 | 1.98 | 0.487 (inactive) | -1.13 | -1.06 | -0.35 (inactive)
10 | CC(=O)c1ccc(C(O)C2C=CC3C(=O)N(c4ccccc4)C(=O)C3N2Nc2ccc(C(C)C)cc2)cc1 (stereo not given) | -0.301 | -1.69 | 0.123 | -1.1 | -0.994 | -2.03 | -1.56 (inactive) | -0.293 | -1.29 | -0.532 (inactive)
11 | COc1ccc(C(=O)Nc2ccc3c(c2)[C@@]2(O[C@H](CCO)[C@@H]([Si](C)(C)c4ccc(OC)cc4)[C@@H]2C)C(=O)N3Cc2ccccc2)cc1 | -1.68 | 1.38 | -3.6 | -2.72 | -4.3 | -1.9 | 1.59 (inactive) | -1.04 | -2.2 | -2.72 (inactive)
12 | C=CCC(OC(C)=O)[C@@H]1[C@@H](N(Cc2cccc3ccccc23)C(=O)Cc2ccc(OC)cc2)c2cc(OCCCO)ccc2N1C(=O)Cc1ccc2ccccc2c1 (stereo not given in full) | -0.105 | 0.759 | -0.472 | 0.0986 | -1.36 | 3 | -0.199 (inactive) | -0.226 | 0.0724 | 0.719 (inactive)
13 | C[N+](C)(C)CCCC[C@@H]1NC(=O)[C@H]2C[C@@H](C(=O)NCCCCCNC(=O)CS)[C@@H](c3cccc(OCCO)c3)N2C1=O | 0.316 | 0.571 | -0.953 | -0.631 | 0.37 | 1.09 | 0.127 (inactive) | 0.812 | 0.415 | -0.219 (inactive)
14 | CN(C)CCCC[C@@H]1NC(=O)[C@@H]2C[C@H](C(=O)NCCCCCN)[C@H](c3cccc(OCCO)c3)N2C1=O | 2.2 | 0.494 | 1.44 | -0.0351 | 0.891 | 1.63 | -1.03 (inactive) | -0.891 | 0.697 | 1.08 (inactive)
15 | CC(C)C(O)C1C=CC2C(=O)NC(=O)C2N1Nc1ccccn1 (stereo not given) | -0.188 | 0.258 | 0.0775 | 0.253 | 0.11 | 0.119 | -1.28 (inactive) | 0.231 | -0.0451 | -1.05 (inactive)
16 | COCCCN1C(=O)[C@@]2(c3ccc([N+](=O)[O-])cc3)CC(=O)N(CC34CC5CC(CC(C5)C3)C4)[C@@H]2c2ccc(CO)cc21 | 0.555 | -0.731 | 1.07 | 0.657 | 1.12 | 0.722 | 0.0634 (inactive) | 0.25 | -1.87 | -1.25 (inactive)
17 | O=C1C[C@]2(c3ccc([N+](=O)[O-])cc3)C(=O)N(C3CC3)c3cc(CO)ccc3[C@H]2N1C1CCCCC1 | -0.164 | -0.898 | 0.214 | -0.464 | 0.474 | -1.07 | -0.185 (inactive) | -0.691 | -0.993 | -0.332 (inactive)
18 | CCOC(=O)C[C@H]1[C@H](OC(=O)Cc2ccc3c(c2)OCO3)[C@@H](NC(=O)Cc2ccc(OC)cc2)c2cc(OCCCO)ccc2N1C(=O)Cc1ccc(OC)cc1 | 2.07 | 1.17 | 1.57 | 0.405 | -0.658 | 1.34 | 0.376 (inactive) | 0.229 | -0.88 | -0.379 (inactive)
19 | C=C(CCCC)/C(=C/C[C@H](OC(=O)c1ccncc1)c1ccc(OCCO)cc1)c1cnc2ccccc2c1 | 1.09 | 0.464 | 0.014 | -2.55 | -0.499 | 1.98 | -0.689 (inactive) | -0.756 | -0.262 | 1.2 (inactive)
20 | CC1CC/C=C\[C@H]2OC34C=CCN(Cc5ccccc5)C(=O)[C@H]3N(CCCCCCO)C(=O)[C@@H]4C2C(=O)O1 (stereo not given in full) | 1.3 | 0.221 | 0.881 | 1.41 | 0.0497 | 0.0727 | -0.0479 (inactive) | 0.62 | 1.34 | 0.919 (inactive)
21 | [N-]=[N+]=NCc1ccccc1[C@@H]1OC(c2ccc(OCCCO)cc2)=N[C@]1(Cc1ccccc1N=[N+]=[N-])C(=O)O | 0.143 | 1.47 | -0.567 | -1.82 | -3.36 | -1.44 | -1.48 (inactive) | -1.11 | 1.44 | 0.54 (inactive)
22 | COc1ccc(NN2C(C(O)c3ccc(I)cc3)C=CC3C(=O)N(C4CCCCC4)C(=O)C32)cc1 (stereo not given) | -0.302 | -0.971 | 0.181 | -1.06 | 0.295 | 0.126 | 0.0889 (inactive) | 0.0764 | -1.65 | 1.47 (inactive)
